In all, about 39,000 compounds went through this assay and about 3,300 (8.5%) were called active. The entries come from a sample that favours actives as a whole.

The assay relates to HepG2. The experiment in a line: cytotoxicity call (relative viability < 0.9). The conditions noted are these: 10 µM.
For the compound `Cc1ccc(Oc2nnc(-c3cccs3)c3ccccc23)cc1`, the cytotoxicity call was “inactive”.
As for `COc1ccc(CN(C)C[C@H]2OCCCC[C@@H](C)Oc3ccc(NC(=O)NC(C)C)cc3C(=O)N([C@H](C)CO)C[C@@H]2C)cc1`, the entry is “inactive”; as for `O=C(C[C@H]1CC=CC[C@H](NC(=O)OCC2c3ccccc3-c3ccccc32)C(=O)OCCNC1=O)NCCO`, “inactive”.
As for `C[C@H]1CCCCO[C@@H](CN(C)Cc2ccncc2)[C@@H](C)CN([C@@H](C)CO)C(=O)c2cc(NC(=O)Nc3cccc4ccccc34)ccc2O1`, the entry is “inactive”.
In the case of `C[C@H]1CN([C@@H](C)CO)C(=O)CCCn2cc(nn2)CO[C@H]1CN(C)S(C)(=O)=O`, the cytotoxicity call is “inactive”.
Then `C[C@H](CO)N1C[C@H](C)[C@@H](CN(C)C(=O)Nc2ccccc2)Oc2ccc(NC(=O)Nc3ccc(C(F)(F)F)cc3)cc2CC1=O`, with “inactive”; and `COc1cccc(S(=O)(=O)N[C@H]2C=C[C@H](CC(=O)NC3CCC3)O[C@H]2CO)c1`, with “inactive”; and `C[C@@H]1CCCCO[C@@H](CN(C)C(=O)NC2CCCCC2)[C@H](C)CN([C@@H](C)CO)C(=O)c2cc(NC(=O)c3ccccc3)ccc2O1`, with “inactive”.
As for `C[C@H](CO)N1C[C@H](C)[C@@H](CN(C)C(=O)Nc2ccc(F)cc2)Oc2c(NC(=O)c3nc4ccccc4s3)cccc2C1=O`, the entry is “inactive”; as for `COc1c(O)cc2c(c1O)C1OC(CO)C(O)C(O)C1OC2=O` (stereo not drawn), “inactive”; as for `COc1ccc(S(=O)(=O)N(C)C[C@@H]2OCCCC[C@H](C)Oc3ccc(NC(=O)C4CCCCC4)cc3C(=O)N([C@H](C)CO)C[C@@H]2C)cc1`, “inactive”.
As for `C[C@H](CO)N1C[C@H](C)[C@H](CN(C)C(=O)c2ccccn2)Oc2cc(C#Cc3ccc(F)cc3)ccc2S1(=O)=O`, the entry is “inactive”; as for `C=CC1CN2CCC1CC2C(O)c1ccnc2ccc(OC)cc12.Cl` (stereo not drawn), “active”.
Take `CN1CCN(C(=O)C[C@H]2CC[C@H]3[C@@H](COC[C@H](O)CN3C(=O)C3CC3)O2)CC1`: the cytotoxicity call was “inactive”.
As for `COc1cccc(NC(=O)N[C@@H]2C=C[C@@H](CC(=O)N3CCOCC3)O[C@@H]2CO)c1`, the cytotoxicity call is “inactive”.
Then `Cc1ccc(S(=O)(=O)NC2=NCN(CCN3CCOCC3)CN2)cc1`, with “inactive”.
Then `COCC#Cc1ccc([C@@H]2[C@@H](CO)N3C(=O)CN(C(=O)c4cccnc4)C[C@H]23)cc1`, with “inactive”.
Then `COc1ccc(S(=O)(=O)N(C)C[C@H]2OCCCC[C@H](C)Oc3ccc(NC(=O)Nc4ccc(C(F)(F)F)cc4)cc3C(=O)N([C@@H](C)CO)C[C@@H]2C)cc1`, with “inactive”.
As for `COCc1nc(C)c(CN)s1`, the cytotoxicity call is “inactive”.
As for `COc1cccc(NC(=O)N2C[C@H](O)COC[C@@H]3O[C@@H](CC(=O)NCc4ccccc4F)CC[C@H]32)c1`, the entry is “inactive”.
As for `C[C@H]1CN([C@@H](C)CO)C(=O)Cc2cc(NC(=O)Nc3ccc(F)cc3)ccc2O[C@@H]1CN(C)Cc1ccc(C(=O)Nc2ccccc2N)cc1`, the entry is “inactive”; as for `C[C@@H]1CN([C@H](C)CO)C(=O)c2cc(NS(=O)(=O)c3ccc(F)cc3)ccc2O[C@@H]1CN(C)Cc1ccc(-c2ccccc2)cc1`, “active”; as for `C[C@H](CO)N1C[C@H](C)[C@@H](CN(C)Cc2ccc(Cl)c(Cl)c2)Oc2c(NC(=O)Nc3ccccc3)cccc2C1=O`, “inactive”.
As for `COc1ccc(NC(=O)Nc2ccc3c(c2)C(=O)N([C@@H](C)CO)C[C@@H](C)[C@H](CN(C)C(=O)Nc2cccc4ccccc24)O3)cc1`, the cytotoxicity call is “inactive”.
Then `C[C@H](CO)N1C[C@H](C)[C@H](CN(C)Cc2ccc3c(c2)OCO3)Oc2ccc(NC(=O)C3CC3)cc2CC1=O`, with “inactive”.
Then `C[Si](C)(C)O[Si](C)(C)O[Si](C)(C)C`, with “inactive”; and `CO[C@@H]1CN(C)C(=O)c2ccc(NC(=O)C3CC3)cc2OC[C@H](C)N(C(=O)C2CCOCC2)C[C@H]1C`, with “inactive”.
Then `COc1ccc(C[C@H](NC(=O)[C@H](C)NC(=O)CN2CCOCC2)C(=O)N[C@@H](Cc2ccccc2)C(=O)[C@@]2(C)CO2)cc1`, with “active”; and `C[C@@H]1CCCCO[C@H](CN(C)S(=O)(=O)c2ccccc2)[C@H](C)CN([C@@H](C)CO)C(=O)c2cc(NC(=O)c3ccccc3)ccc2O1`, with “inactive”; and `COc1ccc(S(=O)(=O)N2C[C@@H](O)COC[C@@H]3O[C@H](CC(=O)NCCCN(C)C)CC[C@H]32)cc1`, with “inactive”.
In the case of `C[C@@H]1CN([C@@H](C)CO)C(=O)c2cc(NS(=O)(=O)c3ccc(F)cc3)ccc2O[C@@H](C)CCCCO[C@@H]1CN(C)C(=O)Nc1ccc(C(F)(F)F)cc1`, the cytotoxicity call is “active”.
Then `COc1ccc(NC(=O)Nc2cccc3c2O[C@@H](CN(C)Cc2ccc(C(F)(F)F)cc2)[C@@H](C)CN([C@H](C)CO)C3=O)cc1`, with “inactive”.
Then `CC(C)N1C[C@H](C)[C@@H](CN(C)Cc2ccc(Oc3ccccc3)cc2)Oc2c(C(=O)Nc3ccncc3)cccc2C1=O`, with “inactive”; and `C[C@H]1CCCCO[C@@H](CN(C)C(=O)CCC(F)(F)F)[C@@H](C)CN([C@@H](C)CO)C(=O)c2cc(NS(=O)(=O)c3ccccc3)ccc2O1`, with “inactive”; and `COc1ccc(NC(=O)Nc2ccc3c(c2)C(=O)N([C@H](C)CO)C[C@H](C)[C@H](CN(C)Cc2ccc(C(F)(F)F)cc2)OCCCC[C@@H](C)O3)cc1`, with “inactive”.
As for `CC(C)(C)[S@](=O)N1Cc2cc(C(=O)N[C@@H]3CCN(Cc4ccccc4)C3)nc(-c3cccc(-c4ccncc4)c3)c2[C@@H]1CCO`, the entry is “inactive”; as for `CC(C)N(C[C@H]1O[C@@H](n2cnc3c(N)ncnc32)[C@H](O)[C@@H]1O)[C@H]1C[C@@H](CCc2nc3ccc(C(C)(C)C)cc3[nH]2)C1`, “active”; as for `COc1ccccc1OCCNCC(O)COc1cccc2[nH]c3ccccc3c12.O=P(O)(O)O` (stereo not drawn), “active”.
As for `C[C@H]1CN([C@@H](C)CO)C(=O)c2cc(NC(=O)Nc3ccc(F)cc3)ccc2O[C@H]1CN(C)CC1CCCCC1`, the cytotoxicity call is “inactive”.
As for `O=C1Nc2ccc(I)cc2C1=Cc1cc(Br)c(O)c(Br)c1`, the entry is “active”; as for `COc1ccc(C[C@@H](N)C(=O)N[C@@H]2[C@@H](O)[C@@H](n3cnc4c(N(C)C)ncnc43)O[C@@H]2CO)cc1`, “active”; as for `C[C@H]1CN([C@@H](C)CO)C(=O)c2cc(C#CCc3ccccc3)cnc2O[C@@H]1CN(C)C(=O)Cc1cccnc1`, “inactive”.
Then `CCc1nc2ccccc2nc1CC`, with “inactive”.
